# ± gives the standard deviation of the averaged measurements. Whole data set: some 33,000 sequences, median “E-score (dimensionless, -0.5 to 0.5)” near -0.046, cut for the highest 2% near 0.36. Only a selection was taken, and the highest values are over-represented in it overall.
# System: T1, SpTbr T-box DNA-binding domain (GST fusion)
# T1 sequence: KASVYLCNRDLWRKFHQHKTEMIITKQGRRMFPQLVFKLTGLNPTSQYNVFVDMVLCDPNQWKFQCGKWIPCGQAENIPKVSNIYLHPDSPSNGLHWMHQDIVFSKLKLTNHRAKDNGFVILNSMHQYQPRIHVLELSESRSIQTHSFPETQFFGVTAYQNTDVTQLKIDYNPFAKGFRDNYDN
# Assay: PBM E-score of 8-mer (E-score (dimensionless, -0.5 to 0.5)); Tbr is Tbrain of the sea star Patiria miniata (Pm) or the sea urchin Strongylocentrotus purpuratus (Sp); higher = stronger binding preference
# Conditions: the construct has about 5 more residues each side
# Description: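 Universal protein-binding microarray (Agilent AMADID 016060, 60-bp probes with a 35-bp variable region) incubated with 200 nM GST-fused Strongylocentrotus purpuratus Tbr T-box DNA-binding domain (residues 362-554) in PBS pH 7.5. Scored for every ungapped 8-mer (given with its reverse complement) as E-score (range -0.5 to 0.5; >0.45 counts as bound) and Z-score of median probe intensity. Two replicate arrays (datasets 1 and 2).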
# 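Also: protein at 200 nM in PBS on universal double-stranded arrays.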
row,Sequence,PBM E-score of 8-mer
1,CCTGTCAA,0.328 ± 0.025
2,AACCTGCC,-0.0535 ± 0.017
3,TACTTCGA,-0.0694 ± 0.013
4,CACAAGTC,0.166 ± 0.039
5,GCGACACC,0.432 ± 0.021
6,AAGTGACA,0.427 ± 0.013
7,TAGACAGA,-0.0941 ± 0.02
8,CTGCGAAA,0.342 ± 0.036
9,GGTGTTTA,0.386 ± 0.015
10,CACCATAC,-0.065 ± 0.011
11,CTAGGTGC,0.3603 ± 0.003
12,ACGCCCAA,-0.049 ± 0.13
13,ATCGCGAG,0.255 ± 0.0054
14,AGTCACGA,0.152 ± 0.0034
15,ATAGCCCA,-0.13 ± 0.078
16,AACCTTGC,0.00568 ± 0.0057
17,CGAGGTGC,0.445 ± 0.0072
18,CACTCTCC,0.0753 ± 0.021
19,CGTCGCAC,0.327 ± 0.0036
20,CCCACCAA,-0.0327 ± 0.016
21,ATCTCACC,0.422 ± 0.0058
22,CACACTTC,0.4456 ± 0.0039
23,GTTTGACA,0.332 ± 0.036
24,GCACGTGC,0.312 ± 0.081
25,AGTATCGC,0.185 ± 0.0083

row,Sequence,PBM E-score of 8-mer
1,AACAGCTA,0.232 ± 0.018
2,ACTTACAC,0.251 ± 0.075
3,CTCAGCAC,0.171 ± 0.0069
4,ACAAGGTC,0.202 ± 0.026
5,CTTTCAGC,-0.162 ± 0.032
6,CGTGTTAA,0.409 ± 0.0099
7,AGAGTTCG,-0.121 ± 0.068
8,AAAGTGTG,0.441 ± 0.0064
9,CCTCCATC,-0.0262 ± 0.042
10,AACACCAA,0.356 ± 0.012
11,CACACATC,0.4 ± 0.013
12,ATTCCCAA,-0.227 ± 0.012
13,AAGTGGGA,0.238 ± 0.037
14,AAGGCGTC,0.372 ± 0.035
15,GGTAACAC,0.435 ± 0.0032
16,CCACACCG,0.226 ± 0.071
17,CGTCAAAG,0.228 ± 0.028
18,GACAATCC,0.0693 ± 0.021
19,CCAGTTGA,0.0132 ± 0.086
20,AATGCTGT,-0.0262 ± 0.063
21,ACACTTGA,0.347 ± 0.0096
22,AGGTGAGG,0.4113 ± 0.0021
23,AGTAGAAT,-0.219 ± 0.017
24,AGCAGATA,-0.195 ± 0.043
25,ATTTGTGA,0.181 ± 0.085

row,Sequence,PBM E-score of 8-mer
1,ACGCGTGC,0.149 ± 0.066
2,ACGTGGGA,0.203 ± 0.026
3,GGTGCGGA,0.404 ± 0.023
4,TAGCGCGA,0.3785 ± 0.0014
5,ATAAGAGC,-0.19 ± 0.022
6,GGTAGACA,-0.025 ± 0.028
7,TCGCGCCA,0.384 ± 0.009
8,ATCGCACA,0.366 ± 0.0063
9,GAGCCTGC,-0.0257 ± 0.039
10,GCTGTTCC,-0.0355 ± 0.05
11,AGAATCGC,0.165 ± 0.045
12,GTATTGAC,-0.0627 ± 0.015
13,TCTCAAAA,-0.176 ± 0.025
14,TCCAATAA,-0.0798 ± 0.025
15,ATGGTCCG,-0.11 ± 0.029
16,CGTCTACA,0.0944 ± 0.046
17,ATGCTCCG,-0.0668 ± 0.061
18,AACCACGT,-0.161 ± 0.017
19,AATGTGTG,0.4245 ± 0.0035
20,AGACACCA,0.251 ± 0.032
21,CATTCACG,0.238 ± 0.024
22,AGCCTATC,-0.168 ± 0.1
23,CACCAAGC,0.129 ± 0.017
24,ATCGCGTA,0.13 ± 0.024
25,AGTGTTTG,0.219 ± 0.041

row,Sequence,PBM E-score of 8-mer
1,CGATAGTA,-0.122 ± 0.091
2,AACTAGGG,0.0057 ± 0.046
3,ACTCAAGC,-0.127 ± 0.023
4,ATTGTGAA,0.317 ± 0.067
5,ACAGTGTC,0.213 ± 0.0024
6,GGCGCGAC,0.369 ± 0.017
7,GCATCTAA,-0.0797 ± 0.077
8,TAACACTA,0.373 ± 0.042
9,CCCACTTC,0.171 ± 0.018
10,CACGTGTC,0.391 ± 0.014
11,CTGCCAAA,0.0249 ± 0.15
12,GTCGCAAA,0.0958 ± 0.038
13,GTCACCGA,0.0907 ± 0.0094
14,GGGGGTCA,0.0604 ± 0.0046
15,AAGTGACT,0.0603 ± 0.012
16,CTGTTAAA,0.231 ± 0.041
17,CTTTCGCA,0.421 ± 0.015
18,AAGAATGT,-0.0437 ± 0.045
19,CACACCGC,0.332 ± 0.037
20,AAAGCAGT,-0.167 ± 0.049
21,AACGCCTT,0.367 ± 0.041
22,AAGGAGAT,-0.0983 ± 0.019
23,GAACTTCA,-0.0825 ± 0.021
24,ACACCACG,0.332 ± 0.018
25,CAGTGTGG,0.243 ± 0.043

row,Sequence,PBM E-score of 8-mer
1,AGAGTTTC,-0.243 ± 0.052
2,GGCACCGA,-0.122 ± 0.1
3,AAGCTATA,-0.0728 ± 0.05
4,AAACACCA,0.238 ± 0.027
5,ACGCTCAG,0.0449 ± 0.0089
6,CGTCGACA,0.251 ± 0.031
7,AAGAGTAT,-0.163 ± 0.024
8,GCCCCTGA,-0.091 ± 0.031
9,CGACCCAC,0.00361 ± 0.024
10,CTGCGTGA,0.172 ± 0.033
11,AACTCACA,0.2436 ± 0.00066
12,CTTCCTCC,-0.204 ± 0.065
13,AGACCTAT,-0.142 ± 0.047
14,CAGGGATC,-0.17 ± 0.046
15,ATCACACA,0.425 ± 0.017
16,CAACCTGC,0.149 ± 0.015
17,TGTGAACA,0.445 ± 0.0018
18,CCGATAGG,0.00486 ± 0.048
19,GGTGTCGA,0.453 ± 0.015
20,CTGTGAGA,0.292 ± 0.0058
21,CCTTTTAG,0.0506 ± 0.044
22,TGGGTGAA,-0.137 ± 0.0066
23,ACAACACC,0.424 ± 0.011
24,ACCTTAGC,0.211 ± 0.014
25,CACACAGG,0.244 ± 0.0081

row,Sequence,PBM E-score of 8-mer
1,ACCTCACC,0.224 ± 0.017
2,TGTCGACA,0.384 ± 0.01
3,AAGGTGCG,0.4522 ± 0.0011
4,GAGTGTCA,0.4478 ± 0.0016
5,ACCAACAC,0.273 ± 0.0089
6,ACTAGGCA,-0.204 ± 0.036
7,CAGTGTTA,0.31 ± 0.028
8,TACCTATA,-0.192 ± 0.0052
9,ATGTGTTA,0.444 ± 0.015
10,CTCGGGCC,-0.167 ± 0.0065
11,CATGTCGA,-0.0673 ± 0.11
12,ACTCGCAT,-0.00696 ± 0.059
13,GACGTGAC,0.235 ± 0.032
14,CATCTCAC,0.308 ± 0.006
15,AAGTGTTA,0.451 ± 0.00073
16,TGTGACAA,0.412 ± 0.0055
17,GACGGGCA,-0.2934 ± 0.0011
18,ACTCGCAG,0.0332 ± 0.026
19,AGCGCCTC,0.268 ± 0.0083
20,ATCACTTA,0.0863 ± 0.053
21,ACACCCTC,0.402 ± 0.016
22,GTCTCTCA,0.0648 ± 0.045
23,AGCGAACC,0.0666 ± 0.08
24,AACGTGTC,0.372 ± 0.0067
25,ACTGATGG,-0.00902 ± 0.051

row,Sequence,PBM E-score of 8-mer
1,CCTGCCTC,0.0708 ± 0.019
2,CGCCGGCG,0.1618 ± 0.00064
3,CATTCGCA,0.384 ± 0.0068
4,GTGCGTGA,0.316 ± 0.057
5,GCGGGTGA,0.261 ± 0.03
6,GGAGCTAA,-0.165 ± 0.013
7,CCCACCCG,0.0685 ± 0.054
8,CCTTTGAG,-0.17 ± 0.018
9,ACACTTCT,0.383 ± 0.035
10,AGGCGTGC,0.236 ± 0.052
11,CCGCGCGA,0.203 ± 0.03
12,CGCACTTA,0.329 ± 0.0023
13,TCCGCGAA,0.2876 ± 0.00083
14,CTGTTATA,0.137 ± 0.071
15,AGAGGTGC,0.394 ± 0.014
16,GACCTCTC,-0.153 ± 0.016
17,AGTGCGTA,0.0849 ± 0.013
18,TAGGCGAA,0.0827 ± 0.01
19,CAACCCTG,0.014 ± 0.024
20,GCGTCAAA,0.31 ± 0.029
21,ACATGGGG,-0.06449 ± 0.00059
22,CATAACAA,0.00154 ± 0.064
23,CGTTCGCC,0.11 ± 0.024

# Source: the supplement of paper PMC4166925
